The campaign covered roughly 5,500 compounds. About 2,000 (36%) were called active. Roughly 18% stayed inconclusive and do not appear here. Rule as the data show it: active = normalized growth mostly below about 0.91 (no sharp cut-off); inconclusive = no clear call, values can overlap the other calls; inactive = mostly above about 0.92. Some of the results follow.
Assay: chemical genetic growth profiling, strain panel (AID 1159580);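 also: tested at 20 µM; growth read once vehicle control cultures reached saturation at 30 °C; 1 = growth at the plate median or of vehicle wells; lower values mean less growth of the strain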
Details: S. cerevisiae deletion strains, growth OD

Measured: normalized growth

O=c1cc(N2CCOCC2)oc2c(-c3ccccc3)cccc12
inactive: locus YAL013W, strain DEP1, hits give low values 1.03 | locus YAL040C, strain CLN3, hits give low values 0.996 | locus YCL061C, strain MRC1 (second series), hits give low values 1.01 | locus YDR150W, strain NUM1, hits give low values 0.992 | locus YDR363W, strain ESC2, hits give low values 0.995 | locus YER002W, strain NOP16, hits give low values 1 | locus YMR263W, strain SAP30, hits give low values 0.992 | locus YNL175C, strain NOP13, hits give low values 0.996 | locus YNL197C, strain WHI3, hits give low values 0.991 | locus YNL224C, strain SQS1, hits give low values 0.999 | locus YNL322C, strain KRE1, hits give low values 1.01 | locus YOR083W, strain WHI5 (second series), hits give low values 0.986 | locus YPL241C, strain CIN2, hits give low values 0.998

— PubChem BioAssay AID1159580 (chemical genetic matrix, 2015)
